Experimental data taken from PubChem BioAssay (NCATS).
Results filed as inconclusive are left out. Activity calls are given as the source filed them. Unless noted, the call rests on the fitted dose curve.

Experiments:
[1] = qHTS for Inhibitors of the Functional Ribonucleoprotein Complex (vRNP) of Lassa (LASV) Arenavirus: LASV Primary Screen - GLuc reporter signal (AID 1347082; calls by dose curve; tested in HEK293 reporter line; further: nearly all actives have a fitted effect of over 60% in size; further: potency means the concentration at half of the fitted maximal effect; on activity change, negative = inhibition: on the % scale 0 is the no-effect control and ±100 the full control effect)
[2] = qHTS for Inhibitors of the Functional Ribonucleoprotein Complex (vRNP) of Lassa (LASV) Arenavirus: Viability assay - alamar blue signal for LASV Primary Screen (AID 1347083; calls by dose curve; tested in HEK293 reporter line; further: nearly all actives have a fitted effect of over 80% in size; further: potency means the concentration at half of the fitted maximal effect)
[3] = qHTS for Inhibitors of the Functional Ribonucleoprotein Complex (vRNP) of Lymphocytic Choriomeningitis Arenaviruses (LCMV): Viability assay - alamar blue signal for LCMV Primary Screen (AID 1347085; calls by dose curve; tested in HEK293 reporter line; further: nearly all actives have a fitted effect of over 80% in size; further: potency means the concentration at half of the fitted maximal effect)
[4] = biological target: Nucleoprotein (Lymphocytic choriomeningitis virus (strain Armstrong)) (UniProt P09992); test: qHTS for Inhibitors of the Functional Ribonucleoprotein Complex (vRNP) of Lymphocytic Choriomeningitis Arenaviruses (LCMV): LCMV Primary Screen - GLuc reporter signal (AID 1347086); further: nearly all actives have a fitted effect of over 70% in size; further: potency means the concentration at half of the fitted maximal effect; on activity change, negative = inhibition: on the % scale 0 is the no-effect control and ±100 the full control effect
[5] = Primary qHTS for inhibitors of SARS-S pseudo-typed particle cell entry (AID 1479145); further: nearly all actives have a fitted effect of over 45% in size
[6] = Primary qHTS for Huh7 cytotoxicity: counterscreen for inhibitors of MERS-S pseudotyped particle cell entry (AID 1479147); conditions: outcome: dose series up to 57.1 µM unless noted
[7] = Primary qHTS for inhibitors of MERS-S pseudo-typed particle cell entry (AID 1479149); further: nearly all actives have a fitted effect of over 60% in size; further: potency means the concentration at half of the fitted maximal effect
[8] = Primary qHTS for Vero E6 cytotoxicity: counterscreen for inhibitors of SARS-S pseudo-typed particle cell entry (AID 1479150); conditions: outcome: dose series up to 57.1 µM unless noted
[9] = Primary qHTS to identify inhibitors of SARS-CoV-2 cell entry (AID 1645846); conditions: activity change, negative = inhibition: at 57.1 µM (top of the series) unless noted; further: nearly all actives have a fitted effect of over 45% in size; further: potency means the concentration at half of the fitted maximal effect
How it was run: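 HEK293-ACE2 (Expi293F, stable hACE2), 1500 cells/well, o/n 37C; cpd 23 nL pin, 1 h; MLV-PP w/ SARS-CoV-2-S (Wuhan-Hu-1, Δ19 C-term); 48 h 37C; Bright-Glo luminescence; normalized vs S-PP and bald PP.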

[10] = Primary qHTS for small molecule stabilizers of the endoplasmic reticulum resident proteome: Secreted ER Calcium Modulated Protein (SERCaMP) assay (AID 1508630; active means well fitted curve in the direction sought with a large enough effect; an effect the other way counts as inactive or inconclusive; further: on the % scale 0 is the no-effect control and ±100 the full control effect)
How it was run: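 The SH-SY5Y reporter protocol was run at 3 concentrations up to 38.3 uM (primary) or 11 concentrations (follow-up): 16 h compound, 100 nM thapsigargin for 4 h, then extracellular luciferase luminescence.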

[11] = biological target: Alpha-galactosidase (Coffea arabica) (UniProt Q42656); test: Counterscreen for Glucocerebrosidase Inhibitors: qHTS Assay for Coffee Bean alpha-Galactosidase at pH 4.5 (AID 957; active means well fitted curve in the direction sought with a large enough effect; an effect the other way counts as inactive or inconclusive;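 further: plate controls were enzyme alone for no effect and no enzyme for full effect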)
How it was run: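 Enzyme is added first (2 nM final), then compounds titrated from 0.7 nM to 77 uM, then 80 uM 4-methylumbelliferyl alpha-D-galactopyranoside; after 20 min at room temperature a pH 10 NaOH/glycine stop precedes fluorescence reading at 365/440 nm.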

[12] = biological target: Alpha-galactosidase (Coffea arabica) (UniProt Q42656); test: Counterscreen for Glucocerebrosidase Inhibitors: qHTS Assay for Coffee Bean alpha-Galactosidase at pH 5.9 (AID 998; active means well fitted curve in the direction sought with a large enough effect; an effect the other way counts as inactive or inconclusive;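 further: plate controls were uninhibited enzyme for no effect and no-enzyme basal signal for full effect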)
How it was run: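 In 50 mM citric acid pH 5.9 with 0.005% Tween-20, coffee bean enzyme hydrolyses 80 uM 4-MU alpha-D-galactopyranoside over 20 min at RT. Activity is normalized to controls; AC50 comes from Hill-modelled concentration-response data.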

[13] = Cytotoxicity counterscreen for inhibitors of SARS-CoV-2 cell entry (AID 1645845); further: nearly all actives have a fitted effect of over 50% in size
How it was run: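 After a 15 min room-temperature ATPLite 1step step, luminescence reflected ATP remaining in HEK293-ACE2 cells exposed to compound for 1 h plus 48 h at 37 C, with percent activity set by cell and no-cell controls.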

[14] = Validation screen for inhibitors of Lassa infection (AID 463096); further: on the % scale 0 is the no-effect control and ±100 the full control effect
[15] = Inducers of the Endoplasmic Reticulum Stress Response (ERSR) in human glioma: Validation (AID 504836; active means well fitted curve in the direction sought with a large enough effect; an effect the other way counts as inactive or inconclusive; further: 0% is about no effect)
How it was run: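 Stably transfected U87-MG human glioma cells carrying a GRP78-based luminescent sensor were seeded at 1000 cells/well, pin-dosed with compounds and incubated 16 h. Luciferase reagent was then added, and end-point luminescence was read after 10 min at room temperature.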

[16] = VSVG counterscreen qHTS to identify inhibitors of SARS-CoV-2 cell entry (AID 1645847); further: potency means the concentration at half of the fitted maximal effect; nearly all actives have a fitted effect of over 65% in size
How it was run: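 Expi293F/hACE2 cells, overnight plating; cpd 1 h, 37C/5% CO2; + VSV-G PP (MLV pseudotyping), 48 h; supernatant removed, Bright-Glo luciferase read. Norm: VSV-G PP and bald PP wells.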

[17] = Confirmatory qHTS to identify inhibitors of SARS-CoV-2 cell entry (AID 1645844); further: potency means the concentration at half of the fitted maximal effect; nearly all actives have a fitted effect of over 45% in size
How it was run: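 Using stable human ACE2 Expi293F cells, compounds preincubated 1 hr before spike pseudoparticle infection; luciferase signal after 48 hr at 37C, 5% CO2, normalised to spike PP and no-fusion-protein PP wells.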

Sequence of Alpha-galactosidase (Coffea arabica) (Q42656 whole entry, looked up): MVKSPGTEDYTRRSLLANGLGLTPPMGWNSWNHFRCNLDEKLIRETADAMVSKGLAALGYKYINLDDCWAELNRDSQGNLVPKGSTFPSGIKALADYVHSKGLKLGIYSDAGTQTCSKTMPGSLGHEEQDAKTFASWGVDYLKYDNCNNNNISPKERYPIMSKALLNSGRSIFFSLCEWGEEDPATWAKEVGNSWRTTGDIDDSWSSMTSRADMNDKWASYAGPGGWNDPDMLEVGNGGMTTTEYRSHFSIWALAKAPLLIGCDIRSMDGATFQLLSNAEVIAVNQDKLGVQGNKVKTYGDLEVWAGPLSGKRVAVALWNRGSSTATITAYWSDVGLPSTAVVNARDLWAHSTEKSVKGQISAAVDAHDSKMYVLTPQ
Sequence of Nucleoprotein (Lymphocytic choriomeningitis virus (strain Armstrong)) (P09992 whole entry, looked up): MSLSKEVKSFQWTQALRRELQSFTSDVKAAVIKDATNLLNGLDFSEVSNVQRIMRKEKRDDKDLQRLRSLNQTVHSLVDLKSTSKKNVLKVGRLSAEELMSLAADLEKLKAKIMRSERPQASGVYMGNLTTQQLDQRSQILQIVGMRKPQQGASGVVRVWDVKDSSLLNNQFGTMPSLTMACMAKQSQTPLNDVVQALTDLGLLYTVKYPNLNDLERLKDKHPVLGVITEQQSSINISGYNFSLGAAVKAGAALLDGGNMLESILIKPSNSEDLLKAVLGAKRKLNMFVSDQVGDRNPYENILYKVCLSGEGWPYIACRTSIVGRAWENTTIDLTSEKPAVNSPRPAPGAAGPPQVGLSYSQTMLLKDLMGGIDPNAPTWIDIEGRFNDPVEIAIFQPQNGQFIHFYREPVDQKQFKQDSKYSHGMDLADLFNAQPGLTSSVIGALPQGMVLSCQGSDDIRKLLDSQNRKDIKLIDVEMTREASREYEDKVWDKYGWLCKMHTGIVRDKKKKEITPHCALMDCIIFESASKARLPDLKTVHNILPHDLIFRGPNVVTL

NCC1CCC(C(=O)O)CC1 (configuration not stated)
inactive: Potency [1] | Potency [2] | Potency [3] | Potency [4] | outcome [5] inactive [at 11.4 µM] | outcome [6] inactive [at 11.4 µM] | activity change, negative = inhibition [7] 2.4% [at 11.4 µM] | outcome [8] inactive [at 11.4 µM] | Potency [9]

CC(C)(O)C1OC2CCC3(C)C(O)(CCC4Cc5c([nH]c6ccccc56)C43C)C2=CC1=O (configuration not stated)
inactive: Potency [1] | Potency [2] | Potency [3] | Potency [4]

O=[N+]([O-])c1c(Cl)cccc1-c1c[nH]cc1Cl
inactive: Potency [1] | Potency [2] | Potency [3] | Potency [4] | outcome [6] | outcome [8]

O=C1CCC[C@H]2[C@H]3CCCN4CCCC(=CN12)[C@@H]34
inactive: Potency [1] | Potency [2] | Potency [3] | Potency [4] | Potency [10]

CN(C)CCCN1c2ccccc2CCc2ccccc21
inactive: outcome [11] | outcome [12] | Potency [1] | Potency [2] | Potency [3] | Potency [4] | outcome [6] | outcome [8] | Potency [13]

O=S(=O)(c1cccc2c(I)cccc12)N1CCCNCC1
-29.1%: activity change, negative = inhibition [9]
inactive: outcome [11] | outcome [12] | Potency [14] | outcome [15] | Potency [1] | Potency [2] | Potency [3] | Potency [4] | Potency [13]

CN1C2CCC1CC(OC(=O)C1CCC(C(=O)OC3CC4CCC(C3)N4C)(c3ccccc3)c3ccccc31)C2 (configuration not stated)
inactive: Potency [1] | Potency [2] | Potency [3] | Potency [4]

OC[C@@H]1[C@@H](O)[C@H](O)[C@H]2[C@@H](O)CCN21
inactive: Potency [1] | Potency [2] | Potency [3] | Potency [4]

C=C1C(=O)[C@@]23C(CC[C@@H]1[C@H]2O)[C@@]12CO[C@]3(O)[C@@H](O)[C@@H]1C(C)(C)CC[C@@H]2O (some centres not stated)
active: Potency [1] 9680 nM | Potency [2] 6850 nM | Potency [3] 2170 nM | Potency [4] 1220 nM

CCC(=O)NCC[C@@H]1CCc2ccc3c(c21)CCO3
inactive: Potency [1] | Potency [2] | Potency [3] | Potency [4] | outcome [6] | Potency [7] | outcome [8]
-26.7%: activity change, negative = inhibition [9]

CCCOc1ccc2[nH]cc(C3=CCNCC3)c2n1
inactive: Potency [1] | Potency [2] | Potency [3] | Potency [4]

O=C(O)c1nc(=O)[nH]c(=O)[nH]1
-18.6% [at 27.1 µM]: activity change, negative = inhibition [9]
inactive: Potency [1] | Potency [2] | Potency [3] | Potency [4] | outcome [6] inactive [at 0.573 µM] | outcome [7] inactive [at 0.573 µM] | activity change, negative = cytotoxicity [8] 2.99% [at 0.573 µM] | Potency [13] | outcome [9] inactive [at 0.702 µM]

COC(=O)C1=CO[C@@H](C)[C@@H]2CN3CC[C@]4(C(=O)Nc5c4ccc(OC)c5OC)[C@H]3C[C@H]12
inactive: Potency [1] | Potency [2] | Potency [3] | Potency [4] | Potency [10]

C=C1C2C[C@]3(C4CC5[C@@]6(C)CC[C@H](O)[C@@]5(C3CC2=O)C4[N+]([O-])(CC)C6)[C@@H]1O (some centres not stated)
inactive: Potency [1] | Potency [2] | Potency [3] | Potency [4] | Potency [10]

N[C@@H](CC(=O)N1CCn2c(nnc2C(F)(F)F)C1)Cc1cc(F)c(F)cc1F
inactive: Potency [1] | Potency [2] | Potency [3] | Potency [4] | outcome [6] | Potency [7] | outcome [8] | Potency [13]
-27.8%: activity change, negative = inhibition [9]

CCN1C[C@]2(C)CC[C@H](OC)[C@]34C5C[C@@H]6CC[C@@](O)(C5C(=O)O6)C(C13)[C@@H](OC(=O)c1ccccc1)C24
inactive: Potency [1] | Potency [2] | Potency [3] | Potency [4] | Potency [10]

CC(C)C(=O)Oc1ccc(CO)cc1[C@H](CCN(C(C)C)C(C)C)c1ccccc1
inactive: Potency [1] | Potency [2] | Potency [3] | Potency [4] | outcome [6] | outcome [8] | Potency [13]
active: Potency [7] 14100 nM | Potency [9] 14100 nM | Potency [16] 21500 nM

Cc1ccccc1O
inactive: Potency [1] | Potency [2] | Potency [3] | Potency [4] | outcome [6] | Potency [7] | outcome [8] | Potency [13]
-10.9% [at 114 µM]: activity change, negative = inhibition [9]

O=C(O)/C=C/c1ccccc1
-30.4% [at 114 µM]: activity change, negative = inhibition [9]
inactive: Potency [1] | Potency [2] | Potency [3] | Potency [4] | outcome [6] inactive [at 114 µM] | Potency [7] | outcome [8] inactive [at 114 µM] | Potency [13]

N#CC(c1ccc(Cl)cc1)c1c(Cl)cc(-n2ncc(=O)[nH]c2=O)cc1Cl (configuration not stated)
inactive: Potency [1] | Potency [2] | Potency [3] | Potency [4] | outcome [6] | outcome [8] | Potency [13]
active: Potency [17] 13.6 nM | Potency [16] 21500 nM

CN(C)CCC(c1ccc(Br)cc1)c1ccccn1 (configuration not stated)
inactive: Potency [14] | outcome [15] | Potency [1] | Potency [2] | Potency [3] | Potency [4] | outcome [6] | Potency [7] | outcome [8]

Clc1ccc2c(c1)N=C(N1CCNCC1)c1ccccc1N2
inactive: outcome [15] | Potency [1] | Potency [2] | Potency [3] | Potency [4]

OCCCNc1cc(-c2ccnc(Nc3cccc(Cl)c3)n2)ccn1
active: Potency [1] 306 nM | Potency [2] 193 nM | Potency [3] 769 nM | Potency [4] 968 nM
-94.2%: activity change, negative = inhibition [9]
